JMJD2A Tudor = blocks the human JMJD2A Tudor domain | AlphaScreen JMJD2A-Tudor / H3K4me3 peptide binding | Potency, µM (top dose mostly 114 µM), for the others: at the highest dose activity change, negative = inhibition, most hits filed as inhibitors | 4.4% of 390,000 active | AID 504339; note: % is set by controls: 0 for no effect and ±100 for the full control effect; nearly all actives have a fitted effect of over 50% in size
Target sequence (O75164 whole entry, looked up, the tested form may be a part): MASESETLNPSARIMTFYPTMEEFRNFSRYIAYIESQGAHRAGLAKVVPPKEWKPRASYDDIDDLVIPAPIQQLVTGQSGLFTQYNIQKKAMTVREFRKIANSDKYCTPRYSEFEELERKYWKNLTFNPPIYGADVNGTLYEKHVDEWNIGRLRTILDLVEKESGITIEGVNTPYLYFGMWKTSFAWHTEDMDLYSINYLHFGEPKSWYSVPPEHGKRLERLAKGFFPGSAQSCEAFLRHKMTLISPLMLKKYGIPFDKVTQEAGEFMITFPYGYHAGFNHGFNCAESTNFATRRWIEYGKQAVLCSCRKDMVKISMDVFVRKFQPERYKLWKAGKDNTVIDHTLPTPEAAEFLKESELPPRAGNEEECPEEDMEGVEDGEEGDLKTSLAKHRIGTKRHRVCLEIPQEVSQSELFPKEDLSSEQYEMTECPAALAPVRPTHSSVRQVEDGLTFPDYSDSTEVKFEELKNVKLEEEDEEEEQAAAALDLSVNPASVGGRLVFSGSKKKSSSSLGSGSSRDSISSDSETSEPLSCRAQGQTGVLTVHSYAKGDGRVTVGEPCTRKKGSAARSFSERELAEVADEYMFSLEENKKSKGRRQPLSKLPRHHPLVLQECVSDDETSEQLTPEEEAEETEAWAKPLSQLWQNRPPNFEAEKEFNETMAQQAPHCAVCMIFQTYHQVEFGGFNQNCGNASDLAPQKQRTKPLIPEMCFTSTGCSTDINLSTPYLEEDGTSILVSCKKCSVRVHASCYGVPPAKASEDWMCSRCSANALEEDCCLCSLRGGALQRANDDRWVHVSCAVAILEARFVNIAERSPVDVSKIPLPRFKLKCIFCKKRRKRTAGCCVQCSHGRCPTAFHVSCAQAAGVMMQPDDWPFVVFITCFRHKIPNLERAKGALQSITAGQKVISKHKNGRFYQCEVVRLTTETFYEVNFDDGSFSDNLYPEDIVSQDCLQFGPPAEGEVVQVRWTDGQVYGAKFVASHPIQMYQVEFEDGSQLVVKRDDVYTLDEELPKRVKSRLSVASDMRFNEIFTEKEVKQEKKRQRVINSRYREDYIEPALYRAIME
Sfp PPTase inh = Sfp phosphopantetheinyl transferase inhibition; Q9F4F7; Biochemical Sfp PPTase activity, qHTS; Potency, µM, for inactives: largest response in the series, negative = inhibition, hits mostly inhibitors; 3.5% of 310,000 active;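 note: the enzyme is Sfp with the accession as filed and its product quenches rhodamine fluorescence; 0% = enzyme reaction without inhibitor and -100% = no enzyme wells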
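Step 1, compound plus 15 nM Sfp-PPTase, 15 min, room temperature. Step 2, add rhodamine-CoA (5 uM) and BHQ-2-YbbR (12.5 uM). Step 3, read 525/598 nm fluorescence at 0 and 30 min.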
G9a block = blocks human histone lysine methyltransferase G9a; G9a H3K9 monomethylation, AlphaScreen, 2 h; Potency, µM (series often up to 102 µM), for the others: at the top dose activity, negative = inhibition, usual class: inhibitors; 8.8% of 350,000 active; note: % is set by controls: 0 for no effect and ±100 for the full control effect; nearly all actives have a fitted effect of over 75% in size
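G9a (20 nM) preincubated 15 min RT with compounds, then 500 nM biotinylated H3K9 peptide and 20 uM SAM added; 2 h RT reaction. Monomethyl-H3K9 product detected by AlphaScreen with anti-H3K9me1 antibody, streptavidin donor and anti-rabbit IgG acceptor beads.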
BAZ2B block = BAZ2B (human) inhibition; Q9UIF8; AlphaScreen BAZ2B-H3K14Ac peptide displacement; Potency, µM (doses to about 114 µM), for inactives: at the top dose activity change, negative = inhibition, usual class: inhibitors; 4.4% of 360,000 active; note: % is set by controls: 0 for no effect and ±100 for the full control effect; nearly all actives have a fitted effect of over 60% in size
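BAZ2B 50 nM plus b-H3(5-23)K14Ac 50 nM, PBS pH 7.4/0.01% Tween-20, 30 min RT; compound added (max 110 uM), 30 min RT; streptavidin donor/Ni-chelate acceptor beads 10 ug/mL final, 20 min dark; AlphaScreen read.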
HP1b chromo inh = inhibitors of HP1-beta chromodomain binding to methylated histone tails; Potency, µM (series often up to 114 µM), without a hit: top-dose activity change, negative = inhibition, most hits filed as inhibitors; 0.56% of 390,000 active; AlphaScreen HP1-beta / biotin-H3K9me3 peptide binding; note: nearly all actives have a fitted effect of over 70% in size
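Compound inhibition of the preformed complex between 50 nM HP1-beta and 50 nM biotinylated H3K9me3 peptide was read by AlphaScreen. Buffer was PBS pH 7.4 with 0.01% Tween-20. Incubations ran 30 min at room temperature, with 10 ug/mL donor/acceptor beads.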
An asterisk follows results filed as active; ? = inconclusive; . = not tested or not shown; [ ] = dose if it differs, or a comment. Compounds with a hit are over-represented: about 12% of the library has one in this group of screens. Calls come from the whole dose curve; as a rule, active = well fitted curve in the direction sought with a large enough effect; inconclusive = small, poorly fitted or top-dose-only effect, or another doubt; inactive = no such curve, though single readings can be large; an effect the other way counts as inactive or inconclusive. Potency is the fitted concentration of half-maximal effect.

SMILES	JMJD2A Tudor	Sfp PPTase inh	G9a block	BAZ2B block	HP1b chromo inh
CCc1cc(C(=O)Cc2nc3ccccc3[nH]2)c(O)cc1O	-18%	-2%	7%	-4%	48%
COc1ccc(N=C(C)C2=C(O)COC2=O)cc1	-14%	7%	6.3µM*	-19%	35%
CCOC(=O)c1ccc(N/C=C2\CCCCC2=O)cc1	-29%	11%	-12%	-33%	19%
CCN(CC)c1ccc(NC(=O)CCCN2C(=O)C(c3ccccc3)Oc3cccnc32)c(C)c1 (stereo not given)	-21%	.	2.8µM*	-39%	15%
COc1ccc(O)c(C(=O)/C=C/c2cc3ccccc3o2)c1	28µM*	12%	?	11µM*	3.5µM*
Cn1c(SCC(=O)c2ccccc2)nnc1-c1cnccn1	25µM*	?	20µM*	?	?
Cc1ccc(Nc2c(-c3ccc(N(C)C)cc3)nc3ccccn23)cc1	7.9µM*	.	?	-20%	?
O=C(CSc1nnc(-c2ccccn2)n1-c1ccc(Cl)cc1)Nc1ccc2c(c1)OCO2	-26%	1%	14µM*	?	40%
CC(C)OCCCNC(=O)CN1C(=O)CSc2ccc(S(=O)(=O)N3CCOCC3)cc21	-11%	.	-3%[59 µM]	-3%	1%
CC(C)(C)c1csc(NC(=O)Cn2cnc3ccccc3c2=O)n1	?	20µM*	?	1%	?
COc1ccc(NCc2ccccc2[N+](=O)[O-])cc1OC	50µM*	-5%	11µM*	50µM*	?
NC(=O)C1(N2CCCCC2)CCN(C(=O)NC23CC4CC(CC(C4)C2)C3)CC1	-14%	15%	-1%[59 µM]	2%	8%
Cc1cccc(C(=O)NCCNC(=O)c2ccco2)c1	-8%	21%	28%	-2%	3%
Fc1ccc(C[n+]2csc3ccccc32)cc1	?	45µM*	?	56µM*	15%
CCOC(=O)N1CCC(Nc2c(NCCCN(CC)c3cccc(C)c3)c(=O)c2=O)CC1	?	3%	50µM*	?	-8%
CCn1c(=O)n(CC)c2cc(N3CCCCC3)c(NC(=O)Nc3ccccc3C(F)(F)F)cc21	?	.	-46%[59 µM]	?	0%
CC(OC(=O)/C=C/c1cccc(Cl)c1)C(=O)NC1CCCCC1C (stereo not given)	-7%	.	5%[0.501 µM]	-20%	19%
CSc1ccc(C2=CC(=O)C[C@H](c3ccc4c(c3)OCO4)C2)cc1	-20%	.	-3%[2.33 µM]	-27%	49%
COc1ccc(C(=O)N2CCN(C(=O)Cc3ccccc3)CC2)cc1OC	-8%	10%	17%[2.33 µM]	2%	16%
COc1ccc(NC(=O)c2ccco2)cc1NC(=O)c1cc2ccccc2o1	1%	10%	3%	10%	45%
CC(C)CC1Nc2ncnc(N3CCOCC3)c2N(Cc2ccccc2)C1=O (stereo not given)	-19%	.	.	.	44%
O=C(CSc1ccc(Br)cc1)NCC(c1ccco1)N1CCCCC1 (stereo not given)	-14%	.	?	-1%	10%
CC(=O)Nc1ccc(N2CCOCC2)c([N+](=O)[O-])c1	-1%	25%	-7%	-21%	16%
COc1cccc(NS(=O)(=O)c2ccc(NC(C)=O)cc2)c1	-3%	13%	-41%[59 µM]	-4%	23%
CN(C)c1ccc(/C=N\NC(=O)c2csnn2)cc1	-6%[57.1 µM]	40µM*	3%[0.0925 µM]	8%	27%
SMILES	JMJD2A Tudor	Sfp PPTase inh	G9a block	BAZ2B block	HP1b chromo inh
Cc1cccc(Nc2nnc(SCC(O)=C(C#N)c3nc4ccccc4[nH]3)s2)c1	-12%	.	.	.	10%
CCN(CC)CCN1C(=O)C(O)=C(C(C)=O)C1c1ccc(OC)c(OC)c1 (stereo not given)	9%	-8%	?	0%	50%
O=C(CN1CCN(Cc2ccc(F)cc2Cl)C1=O)NCCc1ccccc1	-30%	-10%	?	12%	26%
COc1ccc(N=Cc2c(O)c3ccccc3n2C(C)=O)cc1	10%	18µM*	25µM*	-17%	71%
CCN(CCCNC(=O)CN1N=C(c2ccccc2)CCC1=O)c1ccccc1	?	.	11µM*	-39%	5%
C=CCNc1oc(-c2ccc(-c3ccccc3)cc2)nc1C#N	79µM*	.	.	.	18%
CCC(Sc1nnc(C)c(=O)[nH]1)C(=O)Nc1cccc2ccccc12 (stereo not given)	-13%	7%	-4%	2%	24%
CCOC(=O)c1cccc2c1N[C@@H](c1ccc(F)cc1)[C@H]1CC=C[C@@H]21	40µM*	.	10µM*	?	?
N=C1SCC(=O)N1c1ncc(Cc2ccccc2Cl)s1	-16%	4%	15%	8%	-3%
CCN(C(=O)COC(=O)C1=COCCO1)c1ccccc1	5%	.	17%[12.7 µM]	9%	19%
O=[N+]([O-])c1ccccc1/C=N/N1CCN(Cc2ccccc2)CC1	25µM*	8%	40µM*	28µM*	?
CCC/C=C1/CCCOC(C(=O)NCc2cc(C)n(C)n2)(C(F)(F)F)C1 (stereo not given)	-20%	17%	.	.	29%
COc1ccc(-c2nc3c(c4c2C[C@H](c2ccccc2)OC4)CN(C(=O)NCCc2c[nH]c4ccccc24)CC3)c(C)c1	.	16%	.	.	.
CCN1C(=O)/C(=C\c2nc3ccccc3c(=O)n2CC)c2ccccc21	16µM*	-9%	63µM*	45µM*	?
CCn1c(O)c(C=NCc2ccccc2)sc1=S	?	-14%	.	?	6%
O=C(COC(=O)c1ccccc1F)NCc1ccc2c(c1)OCO2	-6%	.	.	.	46%
COC(=O)Cc1ccc(O)c(N)c1	10µM*	-8%	?	-15%	?
Cc1cc(C)n2nc(SCC(=O)c3cc(C)n(-c4cc(C)on4)c3C)nc2n1	-15%	?	50µM*	?	4%
CCOc1cc(/C=N/O)ccc1OCc1ccc(F)cc1	28µM*	-4%	-5%[59 µM]	3%	?
CS(=O)(=O)N(CC(=O)NCc1ccc2c(c1)OCO2)Cc1ccccc1	18µM*	-20%	-26%[12.7 µM]	-13%	?
CC(=O)Nc1ccc(-c2csc(NC(=O)Cc3ccccc3F)n2)cc1	-29%	3%	40µM*	-28%	-16%
CCOc1ccc(NC(=O)CSc2nc3c(oc4ccccc43)c(=O)n2-c2ccccc2C)cc1	-16%	.	-1%[59 µM]	-2%	15%
CCOC(=O)C1=C(C)OC(N)=C(C#N)C1c1c(C)nn(-c2ccccc2)c1Cl (stereo not given)	?	56µM*	?	-11%	44%
